Structures are written as SMILES. Hit rate of the full screen: of about 350,000 compounds, about 9,900 (2.8%) were called active. Roughly 15% stayed inconclusive and do not appear here. The sample holds actives, similar compounds and a random draw of the others, so the mix is not that of the screen. Calls come from the whole dose curve; as a rule, active = well fitted activation curve with a large enough effect; inconclusive = small, poorly fitted or top-dose-only effect; inactive = no such curve, though single readings can be large or run the other way.
Potency is the fitted concentration of half-maximal effect.

This assay can be described thus: A quantitative high throughput screen for small molecules that induce DNA re-replication in MCF 10a normal breast cells. For activity, positive = re-replication: % of control where 0% means no effect. Note: nearly all actives have a fitted effect of over 50% in size. Conditions: MCF 10A DNA re-replication, Hoechst nuclear intensity, 48 h; series mostly up to 46.1 µM; activity, positive = re-replication: at the top concentration.
For `CCOCCn1[nH]c2ccccc2c1=O`, the “activity, positive = re-replication” value was 13.8% (inactive).

In the case of `O=C(c1ccc(Cl)cc1)c1ccc(OCC(O)CN2CCCCC2)cc1` (centres undefined), the Potency was 5.01 µM (active).

For the molecule `Cc1ccccc1C(=O)Nc1ccc(N2CCCCCC2)cc1`, the Potency was 18.4 µM (active).

Regarding `COc1ccccc1Cn1c(=S)[nH]c2cc(C(=O)N3CCN(C)CC3)ccc2c1=O`, the “activity, positive = re-replication” value is 29.4% (inactive).

For the molecule `CN(C(=O)c1cccc(NC(=O)Cc2cccc(NC(=O)C3CCCN(C(=O)C4CC4)C3)c2)c1)C1CCC1` (centres undefined), the “activity, positive = re-replication” value is -0.899% (inactive).

As for `Cc1cc(C)c2c3c(sc2n1)C(c1ccccc1)C(C#N)=C(N)O3` (centres undefined), the Potency was 2.82 µM (active).

With `Cc1ccc(C(=O)Nc2ccc3c(c2)OCCO3)cc1S(=O)(=O)N1CCOCC1`, the “activity, positive = re-replication” value was 8.12% (inactive).

Turning to `O=C(CCCCCCCC(=O)N1CCCCC1)N1CCCCC1`, the “activity, positive = re-replication” value was 0.602% (inactive).

Take `CC(=O)Oc1ccccc1C1=NN(C(C)=O)C(c2ccccc2)C1` (centres undefined): the “activity, positive = re-replication” value was -3.27% (inactive).

Regarding `Cc1cccc(N(CC(=O)Nc2ccc(-c3nc4ccc(C)cc4s3)cc2)S(C)(=O)=O)c1`, the Potency is 14.6 µM (active).

As for `O=C(CN1C(=O)COc2ccccc21)Nc1ccc(F)cc1`, the Potency is 20.6 µM (active).

Turning to `C[n+]1cccc(C(=O)O)c1`, the “activity, positive = re-replication” value is -1.63% (inactive).

With `Nc1nonc1-n1nnc(C(=O)N/N=C/c2ccccc2O)c1CN1CCCC1`, the “activity, positive = re-replication” value was 12.2% (inactive).

Take `O=C(Nc1ccc(Br)cn1)c1ccc([N+](=O)[O-])o1`: the Potency was 4.11 µM (active).

Turning to `Cn1cc(C2OC(=O)c3ccccc32)c2ccccc21` (centres undefined), the “activity, positive = re-replication” value is 74.6% (inactive).

Regarding `O=C(OCc1ccc(-c2ccccc2)cc1)c1cccc(O)c1`, the Potency was 20.6 µM (active).

For the molecule `COc1ccc(NC(=O)/C(C#N)=C\c2cc(OC)c(OCc3ccc(C(=O)O)cc3)cc2Br)cc1`, the Potency is 16.4 µM (active).

In the case of `COc1ccc(CCNC(=O)c2cc(-c3ccc4c(c3)OCO4)on2)cc1OC`, the “activity, positive = re-replication” value is -10.3% (inactive).

`CC1CCCCN1CC(=O)NCc1ccc2c(c1)OCO2` (centres undefined): the “activity, positive = re-replication” value is -9.34% (inactive).

`Cc1cc(NC(=O)CSc2ncc(C(F)(F)F)cc2Cl)no1`: the “activity, positive = re-replication” value was -3.51% (inactive).

Take `Cc1ccccc1NC(=O)CNc1ccccc1N1CCCCC1`: the “activity, positive = re-replication” value is 27% (inactive).

Turning to `CCCCN(CCCC)CC(O)Cn1c2ccccc2c(=O)c2ccccc21` (centres undefined), the Potency is 18.4 µM (active).

`NC(=O)NCCCC(=O)O`: the “activity, positive = re-replication” value was 2.9% (inactive).

For `CN(CC(=O)NCCc1ccc(S(N)(=O)=O)cc1)CC(=O)Nc1ccc(Cl)cc1`, the “activity, positive = re-replication” value was 13.7% (inactive).

`COc1cccc(CC2(CO)CCCN(Cc3ccc(OC(F)F)cc3)C2)c1` (centres undefined): the “activity, positive = re-replication” value is 11.3% (inactive).

As to `CCOC(=O)N1CCN(CCC(=O)Nc2cc(OC)ccc2OC)CC1`, the “activity, positive = re-replication” value is 1.69% (inactive).

With `O=C1COc2c1ccc(O)c2O`, the “activity, positive = re-replication” value was -41.8% (inactive).

`Cc1cc(C)cc(OCc2nnc(SCC(=O)Nc3ccccc3)o2)c1`: the activity, positive = re-replication is -182% [at 0.0737 µM] (inactive).

Consider `COC(=O)C1=C(C)NC(=S)NC1c1ccc(OCC(=O)N2CC(C)OC(C)C2)c(OC)c1` (centres undefined), for which the “activity, positive = re-replication” value is -2.89% (inactive).

As to `COc1ccc(S(=O)(=O)N2CCCCCC2)cc1NC(=O)Cc1ccc(OC)c(OC)c1`, the “activity, positive = re-replication” value was 3.06% (inactive).

As for `O=c1[nH]c(NCCO)nnc1Cc1ccc(Cl)cc1`, the “activity, positive = re-replication” value was -14.8% (inactive).

Turning to `OCC1(CCc2ccccc2)CCN(Cc2ccc3nsnc3c2)CC1`, the “activity, positive = re-replication” value was -0.27% (inactive).

`Cc1nnc(NC(=O)c2ccc3nccnc3c2)s1`: the “activity, positive = re-replication” value is -2.69% (inactive).

Take `CN(C)c1ccc(/C=N/Nc2cc(N3CCOCC3)nc(N3CCOCC3)n2)cc1`: the “activity, positive = re-replication” value was -0.353% (inactive).

On to `O=c1cc(N2CCCCC2)c(-c2ccccc2)nn1Cc1cccc(F)c1`, for which the Potency was 20.6 µM (active).

With `COc1cc(OC)cc(-c2c(C#Cc3ccsc3)c3cc(-c4ccc(OC)cc4F)ccc3n2C)c1`, the Potency was 0.326 µM (active).

Regarding `COc1cc(Cl)ccc1OCc1cc(C(=O)N2CC[C@@H]3CCCC[C@H]3C2)no1`, the Potency is 16.4 µM (active).

Take `CC1(C)N=C(N)NC(Nc2ccc(Cl)cc2)=N1`: the “activity, positive = re-replication” value is 11% (inactive).

For `COc1ccc(-c2cc(C(=O)N(C)Cc3ccccc3)c3ccccc3n2)cc1`, the Potency is 3.66 µM (active).

Turning to `C=CCOC(=O)C1=C[C@@H](c2ccc3c(c2)OCO3)C[C@@H](OCCCCO)O1`, the “activity, positive = re-replication” value was 2.54% (inactive).

Take `Cc1nn(Cc2ccc(Cl)cc2)c(Cl)c1/C=N/NC(=O)c1cccnc1`: the “activity, positive = re-replication” value is -11% (inactive).

For the molecule `O=C(OCCOc1ccccc1F)c1cc(S(=O)(=O)N2CCOCC2)ccc1F`, the “activity, positive = re-replication” value was -9.85% (inactive).

As for `CCN(c1ccccc1)S(=O)(=O)c1cc(C(=O)NCc2ccccn2)ccc1C`, the “activity, positive = re-replication” value is 3.72% (inactive).

As for `Cc1ccc2c(N)c(C(=O)c3ccccc3)sc2n1`, the “activity, positive = re-replication” value is 13.8% (inactive).

For the molecule `Cc1ccccc1OCC(O)CN1CCN(c2ccccn2)CC1` (centres undefined), the “activity, positive = re-replication” value was 0.536% (inactive).

As for `CC(C)C(NC(=O)c1c(F)cccc1F)C(=O)NNC(=O)c1ccccc1` (centres undefined), the “activity, positive = re-replication” value was 5.67% (inactive).

For `Cc1cc(C)n2nc(C(=O)Nc3cccc(S(=O)(=O)N4CCOCC4)c3)nc2n1`, the “activity, positive = re-replication” value was -16.6% (inactive).

In the case of `O=C(NCc1cc(C(F)(F)F)cc(C(F)(F)F)c1)C1CC(c2cccc(F)c2)=NO1` (centres undefined), the “activity, positive = re-replication” value was -1.76% (inactive).

Turning to `CCc1nc2sc(C(=O)O)c(N)c2c2c1CCCC2`, the “activity, positive = re-replication” value is 12% (inactive).

On to `CCCC(O)(CCC)C(=O)NN(C(=O)CCl)c1cccc(C)c1`, for which the Potency is 14.6 µM (active).

Regarding `CC(C)(C)OC(=O)NCCCCCNC(=O)c1nc[nH]c1C(=O)NCc1ccccc1`, the “activity, positive = re-replication” value is 19.9% (inactive).

For `O=C(COC(=O)c1ccccc1O)NCc1ccco1`, the “activity, positive = re-replication” value is 1% (inactive).

Regarding `CN(C)C(=O)CCc1ccc2c3c([nH]c2c1)[C@]1(CCc2ccccc2)[C@@H](C(=O)N2CCCCC2)C[C@H](CC(=O)NCCC2=CCCCC2)C(=O)N1CC3`, the “activity, positive = re-replication” value is 9.25% (inactive).

Turning to `CCOC(=O)c1sc(=S)n2c1[nH]c(=O)c1ccc(C(=O)OC)cc12`, the “activity, positive = re-replication” value was 12.3% (inactive).

On to `COc1ccc(Cn2c(=S)[nH]c3cc(C(=O)NCCCN4CCOCC4)ccc3c2=O)cc1`, for which the “activity, positive = re-replication” value is 14.2% (inactive).

As for `CC1(C)CC(=O)C=C(c2ccc3ncccc3c2)C1`, the “activity, positive = re-replication” value is 6.67% (inactive).

For `C/C(=N\NC(=O)c1cc(-c2ccc(O)cc2)nc2ccccc12)c1cccnc1`, the “activity, positive = re-replication” value was 4.37% (inactive).

Regarding `COc1ccc(S(=O)(=O)Nc2ccc3oc(C)c(C(C)=O)c3c2)cc1`, the Potency was 5.17 µM (active).

For `COCCn1c(C)cc(C(=O)CN2c3cccc4cccc(c34)S2(=O)=O)c1C`, the “activity, positive = re-replication” value was 18.7% (inactive).

Turning to `CCn1c(=S)[nH]c2sc3c(c2c1=O)CCCCC3`, the “activity, positive = re-replication” value is 7.93% (inactive).

With `Cc1cc2c(cc1C)NC1(C[C@H]3CCC(=O)N4CC[C@@H](C1)[C@@H]34)C(=NC(C)(C)CC(C)(C)C)N2` (some centres undefined), the “activity, positive = re-replication” value is -13.3% (inactive).

Consider `CN(CC(=O)Nc1ccc(C(N)=O)cc1)S(=O)(=O)c1ccc2c(c1)OCCO2`, for which the “activity, positive = re-replication” value was -1.22% (inactive).

On to `Cc1nn(-c2ccccc2)c(C)c1C(=O)OCC(=O)NC(=O)NC1CCCCC1`, for which the “activity, positive = re-replication” value is 5.35% (inactive).

Turning to `CC(CC(=O)O)C(=O)c1ccc(Cl)c([N+](=O)[O-])c1` (centres undefined), the “activity, positive = re-replication” value was 3.61% (inactive).
